Consider 39 compounds from PubChem BioAssay (NCATS).

Molecules are shown by their SMILES. Where “and” joins values, the source holds several entries; their conditions need not be identical. Equal values may be shown once. Records with an inconclusive call do not appear. Calls of active or inactive are those of the source. Calls follow the shape of the full dose curve.
Potency is read from the fitted curve at half-maximal effect.

The nature of this assay: Primary qHTS to identify inhibitors of SARS-CoV-2 cell entry (AID 1645846). Also: nearly all actives have a fitted effect of over 45% in size. The note with it: SARS-CoV-2 pseudovirus cell entry assay, luminescence; activity change, negative = inhibition: at 57.1 µM (top of the series) unless noted; series mostly up to 57.1 µM. The gist of the method: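 Using luciferase-reporting pseudoviruses carrying Wuhan-Hu-1 spike, the screen tracks entry into stably ACE2-expressing cells over 48 hr. Activity is expressed relative to spike particles versus particles lacking any fusion protein.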
On the technique in general: qHTS replaces the single test concentration by a dilution series.
For `CCN1CC(CCN2CCOCC2)C(c2ccccc2)(c2ccccc2)C1=O` (centres undefined), the activity change, negative = inhibition is -22.6%.

Turning to `COc1ccccc1OCC(O)CO` (centres undefined), the activity change, negative = inhibition is -15.9%.

Take `NCCCCCC(=O)O`: the activity change, negative = inhibition is -19.8% and -25.5%.

Turning to `O=C(O)c1cc(O)c(O)c(O)c1`, the outcome was inactive.

Turning to `CCCCCC[C@@H](CCC)C(=O)O`, the compound was called inactive.

As for `CC(C(=O)O)c1ccc2c(c1)CC(=O)c1ccccc1S2` (centres undefined), the Potency entry was “inactive”.

Turning to `COc1ccc(C(=O)c2ccccc2)c(O)c1`, the compound was classed as inactive.

Take `CC(=O)NCc1c(I)c(NC(C)=O)c(I)c(C(=O)O)c1I`: the compound was classed as inactive.

As to `Nc1ccc(S(=O)(=O)Nc2ccnn2-c2ccccc2)cc1`, the activity change, negative = inhibition stood at 4.82% [at 27.1 µM].

With `CC(C)(C)NC[C@H](O)COc1cccc2c1CCCC2=O`, the activity change, negative = inhibition was -5.98%.

Turning to `CC(C)(C)NC[C@H](O)COc1nsnc1N1CCOCC1`, the activity change, negative = inhibition is -5.6%.

In the case of `CO[C@@]1(NC(=O)C2SC(=C(C(N)=O)C(=O)O)S2)C(=O)N2C(C(=O)O)=C(CSc3nnnn3C)CS[C@@H]21` (some centres undefined), the activity change, negative = inhibition was 4.49%.

In the case of `NNC(=O)c1ccncc1`, the Potency result is “inactive”.

As for `CC(=O)SCC(CC(=O)c1ccc(C)cc1)C(=O)O` (centres undefined), the outcome was inactive.

Consider `CC[N+](CC)(CC)CCOc1cccc(OCC[N+](CC)(CC)CC)c1OCC[N+](CC)(CC)CC`, for which the Potency entry was “inactive”.

`CN[C@@H]1[C@@H](O)[C@@H](O[C@@H]2[C@H](O)[C@H](O[C@H]3OC(CN)=CC[C@H]3N)[C@@H](N)C[C@H]2N)OCC1(C)O` (some centres undefined): the result was inactive.

Regarding `OCc1ccc(Cl)cc1Cl`, the call was inactive.

Turning to `O=C(O)Cc1cccc2ccccc12`, the call was inactive.

For the compound `C[C@]12CCC(=O)C=C1CC[C@@H]1[C@@H]2[C@@H](O)C[C@@]2(C)[C@H]1CC[C@]2(O)C(=O)COC(=O)CCC(=O)O`, the compound was called inactive.

Take `COc1ccnc(CS(=O)c2nc3ccc(OC(F)F)cc3[nH]2)c1OC` (centres undefined): the Potency result is “inactive”.

On to `CN(C)CCOc1ccc(/C(=C(/CCCl)c2ccccc2)c2ccccc2)cc1`, for which the Potency is 15.8 µM (active) and 20 µM (active).

On to `CN(C)CCN(Cc1ccsc1)c1ccccn1`, for which the activity change, negative = inhibition was -8.15%.

As to `CC(C)(Oc1ccc(C2CC2(Cl)Cl)cc1)C(=O)O` (centres undefined), the Potency result is “inactive”.

As for `CC(=O)[C@@]1(O)CC[C@H]2[C@@H]3C[C@H](C)C4=CC(=O)C=C[C@]4(C)[C@@]3(F)[C@@H](O)C[C@@]21C`, the activity change, negative = inhibition was determined as 1.04%.

In the case of `CCC[C@@H]1C[C@@H](C(=O)N[C@@H]([C@H]2O[C@H](SC)[C@H](O)[C@@H](O)[C@H]2O)[C@H](C)Cl)N(C)C1`, the activity change, negative = inhibition was -7.46%.

Turning to `CC(CCc1ccc(O)cc1)NCCc1ccc(O)c(O)c1` (centres undefined), the activity change, negative = inhibition is -37.3%.

As to `COC(=O)N/N=C/c1c[n+]([O-])c2ccccc2[n+]1[O-]`, the call was inactive.

As to `C[N+]1(C)CCCC(OC(=O)C(O)(c2ccccc2)c2ccccc2)C1` (centres undefined), the activity change, negative = inhibition is -26.9%.

Take `CN[C@@H]1CCc2[nH]c3ccc(C(N)=O)cc3c2C1`: the activity change, negative = inhibition was -34.4%.

Regarding `O=C(CS(=O)Cc1ccco1)NC/C=C\COc1cc(CN2CCCCC2)ccn1` (centres undefined), the result was inactive.

As to `O=C(O)[C@@H](O)[C@H](O)[C@H](O)[C@@H](O)C(=O)O`, the activity change, negative = inhibition was -0.518%.

As to `CC(C(=O)O)c1ccc(C(=O)c2ccccc2)s1` (centres undefined), the compound was classed as inactive.

As for `CN1C(CSCC(F)(F)F)Nc2cc(Cl)c(S(N)(=O)=O)cc2S1(=O)=O` (centres undefined), the activity change, negative = inhibition was -21.3%.

Turning to `CCN[C@H]1CN(CCCOC)S(=O)(=O)c2sc(S(N)(=O)=O)cc21`, the activity change, negative = inhibition is -6.75%.

For `O=C(O)CCCC[C@@H]1SC[C@@H]2NC(=O)N[C@@H]21`, the call was inactive.

Regarding `Cc1c(Nc2ncccc2C(=O)O)cccc1C(F)(F)F`, the compound was classed as inactive.

Turning to `Cc1cc2nc3c(=O)[nH]c(=O)nc-3n(C[C@H](O)[C@H](O)[C@H](O)CO)c2cc1C`, the “outcome” value is “inactive [at 27.1 µM]”.

In the case of `CS(=O)(=O)c1ccc([C@@H](O)[C@@H](CF)NC(=O)C(Cl)Cl)cc1`, the activity change, negative = inhibition is -26.1%.

Regarding `O=C1[C@@H]2[C@H]3CC[C@H](C3)[C@@H]2C(=O)N1CCCCN1CCN(c2ncccn2)CC1`, the activity change, negative = inhibition is -0.993%.
